Assay outcomes deposited in PubChem by several laboratories.
Rows were chosen to be rich in hits. Some 4.8% of all compounds tested hit in one or more screens of this group.
NF-kB expr up: raises NF-kB expression in human neuronal cells; NF-kB reporter expression; stronger effect = higher value; fold change at 12.5 µM; 190,000 compounds, 1.6% hits; AID 1239; in the data active means fold change above about 3.3
APP 5'UTR act: activates APP 5'UTR luciferase reporter; SH-SY5Y APP 5'UTR luciferase reporter, luminescence; zero percent = DMSO vehicle wells; activation, % at 2 µM; 190,000 compounds, 1% hits;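 active means activation above a set limit, based on mean plus 3 SD of controls, cut at about 140% in these data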
STAT1 act: STAT1 signaling activation; NIH 3T3 STAT1-luciferase reporter, IFN-gamma, luminescence; 100% = IFN-gamma alone, no compound; activation (% of control), % at 5.5 µM; 200,000 compounds, 2.6% hits;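 active means activation above the screen-wide mean activation plus 3 SD, cut at about 130% in these data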;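 further: raw ratio to IFN-gamma control signal so 100% means no change and 0% no light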
Wee1 stabilizer: blocks degradation of human Wee1 kinase; 220,000 compounds, 1.2% hits; P30291; reporter increase, % at 5 µM; AID 1321; HeLa Luc-Wee1K328M stability, luciferase luminescence; 100% = proteasome inhibitor MG132 effect;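 active means activation above the mean of all tested compounds plus 3 SD, set per screening run, cut at about 8.8% in these data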;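 further: cells exposed to compound for 20 h before luminescence read; 0% = DMSO alone and 100% = MG132 at 30 µM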
Target sequence (P30291 whole entry K328M): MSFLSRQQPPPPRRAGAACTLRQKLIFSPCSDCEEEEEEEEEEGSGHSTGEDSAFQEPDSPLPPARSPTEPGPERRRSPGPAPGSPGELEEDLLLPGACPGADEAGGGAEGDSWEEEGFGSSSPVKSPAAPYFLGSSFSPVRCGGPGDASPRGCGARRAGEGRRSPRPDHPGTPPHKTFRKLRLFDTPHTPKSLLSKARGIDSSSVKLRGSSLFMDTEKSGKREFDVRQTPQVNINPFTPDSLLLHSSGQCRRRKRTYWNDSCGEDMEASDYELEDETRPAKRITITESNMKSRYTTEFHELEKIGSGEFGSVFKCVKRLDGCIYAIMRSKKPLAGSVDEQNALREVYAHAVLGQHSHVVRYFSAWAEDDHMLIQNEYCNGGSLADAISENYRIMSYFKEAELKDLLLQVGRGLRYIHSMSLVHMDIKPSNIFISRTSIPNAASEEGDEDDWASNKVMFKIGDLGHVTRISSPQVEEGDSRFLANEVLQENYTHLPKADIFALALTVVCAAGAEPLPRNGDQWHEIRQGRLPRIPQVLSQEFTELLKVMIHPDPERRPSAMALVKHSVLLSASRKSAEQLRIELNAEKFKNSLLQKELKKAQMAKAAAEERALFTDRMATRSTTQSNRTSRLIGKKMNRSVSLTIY
APP transl inh: APP translation inhibition; 190,000 compounds, 0.82% hits; SH-SY5Y APP 5'UTR-luciferase reporter, luminescence; inhibition, % at 2 µM;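 active means inhibition above a set limit, derived from the sample mean plus 3 SD, cut at about 45% in these data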
Hsp70 act: switches on Hsp70 transcription. HeLa Hsp70 promoter luciferase reporter, luminescence; scaled: vehicle 0, proteasome-inhibitor control 100%. activation, % at 10 µM. 200,000 compounds, 0.04% hits;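 active means activation above the mean across all tested compounds plus 3 SD, cutoff set per campaign, cut at about 5.5% in these data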;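 further: 100% = MG132 at 30 µM as the positive control and 0% = DMSO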
The depositor's hits bear a star; x = no result shown.

SMILES	NF-kB expr up	APP 5'UTR act	STAT1 act	Wee1 stabilizer	APP transl inh	Hsp70 act
COc1ccc(-c2csc(C)n2)cc1	1.1	15	114	9.0*	-15	0
COc1ccc(C2C(C(=O)/C=C/c3ccco3)=C(O)C(=O)N2CCN2CCOCC2)cc1OC (configuration not stated)	0.97	-1	97	4	1	0
NC(=S)NC1CC2CC1C1C=CCC21 (configuration not stated)	x	x	x	9.5*	x	x
COc1ccc(C(=O)/C=C/c2ccc(O)cc2)cc1	3.6*	12	107	-1	-12	0
Cc1ccc(-c2cc3nc(-c4ccccc4)cc(N)n3n2)cc1	1.5	30	123	1	-30	0
CCOc1ccc(N=C(/C(C(=O)C(=O)N2CCOCC2)=C(\O)c2ccccc2)c2ccccc2)cc1	2.1	88	139*	7	-88	0
COC(=O)c1c(NC(=O)CCCC(=O)O)sc(C)c1C	1	-12	104	-1	12	0
Nc1nc(CSc2ccccc2)nc(N2CCCCC2)n1	2.4	33	142*	-3	-33	0
CN(CCc1ccccn1)C(=O)CCc1nnc(CCCc2ccccc2)o1	2.3	2	133*	-3	-2	0
CC(=O)Nc1ccccc1OCC(=O)c1ccc2c(c1)OCO2	1.4	123	135*	4	-123	0
COC(=O)CCC(=O)Nc1ccc(N=Nc2ccccc2)cc1	2.6	54	133*	0	-54	0
CC(C)c1ccc(NC(=S)NNC(=O)c2cccnc2)cc1	1.6	12	116	-2	-12	0
Fc1ccccc1Nc1n[nH]c(=S)s1	0.91	48	118	2	-48	0
CCNc1nc(NCC)n2c(SCC(=O)N3CC4(C)CC3CC(C)(C)C4)nnc2n1 (configuration not stated)	1.1	-6	97	2	6	0
CCn1ccc(C(=O)Nc2ccccc2SC)n1	1.5	37	140*	8	-37	0
COc1cccc(C(=O)Nc2ccc(F)cc2F)c1	1.9	32	122	1	-32	0
O=C(Nc1cccn2ncnc12)c1ccc(Cl)cc1	1.5	-5	106	-1	5	0
O=C(c1cc2cc(Br)ccc2o1)N1CCCCC1	2.6	68	134*	0	-68	0
NC(=S)NNc1cccc2cccnc12	0.68	12	110	-3	-12	0
O=C(Cn1nc(C(F)F)cc1C(F)F)NNC(=S)Nc1ccc(Cl)cc1	1.7	16	100	-1	-16	0
Cc1ccc(-n2nnc(-c3cccnc3Cl)n2)cc1	8.6*	204*	126	4	-204	0
Cc1ccc(C(=O)Nc2ccc(N3CCCC3)cc2)c(C)c1	1.1	8	103	2	-8	0
Cc1cccc(-n2ncc3c(NCCN4CCOCC4)ncnc32)c1	0.84	23	107	1	-23	0
O=C(Nc1ccc(Cl)cc1)c1ccc(OCC2CCCO2)cc1 (configuration not stated)	2.4	121	137*	5	-121	0
O=C1CC(c2ccccc2)CC(O)=C1C=Nc1ccc(Cl)cc1 (configuration not stated)	1.4	-2	102	-3	2	0
SMILES	NF-kB expr up	APP 5'UTR act	STAT1 act	Wee1 stabilizer	APP transl inh	Hsp70 act
Cc1nc(-c2ccccc2)sc1C(=O)O	1.7	-11	120	2	11	0
Clc1ccc(Cc2ccc(Cl)nn2)c(Cl)c1	1	-14	96	-2	14	0
COc1ccc(NC(=O)c2cc3ccccn3n2)cc1	6*	149*	120	6	-149	0
CCNC(=O)CN(C1CCCCC1)S(=O)(=O)c1ccc(F)cc1	1.2	-12	103	0	12	0
c1ccc2sc(Sc3ncnc4sccc34)nc2c1	1.8	0	110	1	0	0
CCN(CC)C(=O)CN(c1cccc(Br)c1)S(C)(=O)=O	1.1	-24	94	-2	24	0
Cc1cccc(NC(=O)c2ccc3ccccc3n2)c1C	9.1*	211*	134*	4	-211	0
CCCc1cc(C(=O)Nc2ccc(C)cc2)no1	2.1	21	135*	-3	-21	0
Cn1c(=O)c(C(=O)Nc2ncccc2O)c(O)c2ccccc21	1.5	23	90	-2	-23	0
O=C(CCN1C(=O)c2ccc([N+](=O)[O-])cc2C1=O)Nc1ccc(O)cc1C(=O)O	1.1	-1	101	3	1	0
COC(=O)c1[nH]c2c(c1C)C(=O)CC(c1ccccc1)C2 (configuration not stated)	3.1	-96	100	2	96*	1
O=[N+]([O-])c1cccc(P(=O)(O)c2cccc([N+](=O)[O-])c2)c1	x	x	x	25*	x	x
CCCSc1nsc(NC(=O)CC)n1	3.7*	112	130*	4	-112	0
COc1cccc(C2C(=O)c3ccccc3C2=O)c1	x	x	x	-3	x	x
C=CCN1C(=O)N/C(=C/c2ccc(N3CCOCC3)o2)C1=O	0.44	-89	78	5	88*	2
CCc1cc(=O)oc2cc3occ(-c4ccc(OC)c(F)c4)c3cc12	0.68	-91	99	-5	91*	-1
c1cncc(CNc2nc(N3CCOCC3)nc(N3CCOCC3)n2)c1	0.88	-7	107	0	7	0
O=C(NCc1ccco1)c1ccc(COc2ccccc2Cl)cc1	1.3	-2	98	13*	2	0
Cc1cccc(NC(=O)CSc2nnc(-c3n[nH]c4ccccc34)o2)c1	1.6	47	88	2	-47	0
COc1ccc(OC)c(NC(=O)CN(c2ccc(C)cc2)S(=O)(=O)c2c(C)noc2C)c1	0.65	10	90	0	-10	0
CN1C(=O)C2(OCC(COc3ccc(Cl)cc3)O2)c2ccccc21 (configuration not stated)	0.9	0	97	1	0	0
Cc1ccc(OCC(=O)NC2=NCCS2)cc1	1.3	8	108	-1	-8	0
O=C(NCc1ccco1)c1ccc2c(c1)C(=O)c1ccccc1-2	1.5	21	133*	3	-21	0
CCOC(=O)c1ccc2nc3c(cc2c1)CCS3	2.2	45	135*	6	-45	0
Nc1ncnc2c1ncn2[C@H]1C[C@H](O)[C@@H](COP(=O)(O)O)O1	1.1	-11	100	-2	11	0
